Test [1] concerns Human papillomavirus type 1a protein E7 (residues 44-93). Briefly: small molecules binding HPV E7 44-93 – biochemical, small-molecule microarray, residues 44-93, 635 nm fluorescence, primary screen (AID 1108).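 Further: E7 fragment applied at 1 µg/mL in TBST for 1 h at 4 C; score combines spot fluorescence with its signal to noise ratio.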 The conditions noted are these: fluorescence 635 nm, higher = more signal.
The nature of test [2]: hepatitis C replication reporter changes, two-sided – Huh7 cells, luciferase reporter, HCV replication inhibitor project, primary screen (AID 1109).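 Further: huh7 hepatoma cells harbouring a luciferase neomycin HCV replicon reporter; luciferase luminescence as measure of HCV replicon replication; test concentration not given here.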 The conditions noted are these: Huh7 HCV replicon luciferase reporter, 48 h; higher = more signal. Background: A reporter such as luciferase makes a cellular process visible.
For test [3], the target named is Left-right determination factor 2 (Homo sapiens) (UniProt O00292). In words: small molecules binding LEFTY2 protein – biochemical, small-molecule microarray, 635 nm fluorescence scan, primary screen (AID 1110). The settings on record: higher = more signal.
Test [4] has as its target Calmodulin-1 (Homo sapiens) (UniProt P0DP23). In words: small molecules binding calmodulin-1 with EGTA – biochemical, small-molecule microarray, Cy5-labelled CALM1, profiling panel (AID 1111).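 Further: labelled calmodulin applied in Tris saline Tween buffer holding calcium plus EGTA and DTT.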 The conditions noted are these: Cy5-CALM1 binding fluorescence, higher = more signal.
Test [5] has the same target. Briefly: small molecules binding Ca-loaded calmodulin-1 – biochemical, small-molecule microarray, Cy5-labelled CALM1, plus calcium, artefact control for SMM control-protein annotation, profiling panel (AID 1112).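 Further: score merges spot fluorescence with signal to noise from triplicate slides.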 The settings on record: Cy5-CALM1 binding fluorescence, higher = more signal.
Test [6] in a line: probe aWnt5a binding to arrayed compounds – biochemical, biotinylated probe, 635/667 nm fluorescence, primary screen (AID 1113).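 Further: score merges 667 nm fluorescence intensity with signal-to-noise per printed feature.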 The conditions noted are these: small-molecule microarray, higher = more signal.
Test [7] can be described thus: probe aShh binding to arrayed compounds – biochemical, biotinylated probe, 635/667 nm fluorescence, primary screen (AID 1114).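 Further: probe is biotin-labelled aShh protein from a stem cell growth factor screen; measures binding of labelled protein to compounds printed on the slide; score merges feature fluorescence at 667 nm with signal-to-noise.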 The settings on record: small-molecule microarray, higher = more signal.
A short description of test [8]: probe aNog binding to arrayed compounds – biochemical, biotinylated probe, 635/667 nm fluorescence, primary screen (AID 1115).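 Further: probe is biotinylated aNog protein used at 0.15 µg/mL for 1 h at 4 C; z-score combines 667 nm fluorescence of each spot with its signal to noise.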 The settings on record: small-molecule microarray, higher = more signal.
The target in test [9] is Torsin-1A-interacting protein 1 (Homo sapiens) (UniProt Q5JTV8). In words: compound microarray binding of lysate hLAP1 – cell lysate, small-molecule microarray, COS7 lysate, 635/667 nm fluorescence, primary screen (AID 1116). The settings on record: 635 nm fluorescence, higher = more signal.
Test [10] concerns the target Alpha-bungarotoxin (Bungarus multicinctus) (UniProt P60615). In words: compounds binding labelled alpha-BTX control protein – biochemical, small-molecule microarray, Alexa647 label, 635/667 nm fluorescence, artefact control for SMM control protein annotation, profiling panel (AID 1117). The settings on record: alpha-BTX-A647 binding fluorescence, higher = more signal.

Sequence of Alpha-bungarotoxin (Bungarus multicinctus) (P60615 whole entry, looked up): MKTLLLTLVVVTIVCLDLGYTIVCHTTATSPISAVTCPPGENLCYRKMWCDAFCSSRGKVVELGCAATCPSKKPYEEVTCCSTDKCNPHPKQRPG
Sequence of Left-right determination factor 2 (Homo sapiens) (O00292 whole entry, looked up): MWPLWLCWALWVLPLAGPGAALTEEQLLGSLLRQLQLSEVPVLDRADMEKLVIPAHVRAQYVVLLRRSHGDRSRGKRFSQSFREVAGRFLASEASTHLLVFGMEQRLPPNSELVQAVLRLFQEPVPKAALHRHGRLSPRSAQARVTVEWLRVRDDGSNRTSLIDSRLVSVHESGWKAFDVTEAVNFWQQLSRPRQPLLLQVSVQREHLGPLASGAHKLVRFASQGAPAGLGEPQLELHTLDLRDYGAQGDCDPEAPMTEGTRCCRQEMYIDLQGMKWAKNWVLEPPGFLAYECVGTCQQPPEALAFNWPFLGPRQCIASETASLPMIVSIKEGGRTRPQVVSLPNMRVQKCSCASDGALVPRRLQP
Sequence of Torsin-1A-interacting protein 1 (Homo sapiens) (Q5JTV8 whole entry, looked up): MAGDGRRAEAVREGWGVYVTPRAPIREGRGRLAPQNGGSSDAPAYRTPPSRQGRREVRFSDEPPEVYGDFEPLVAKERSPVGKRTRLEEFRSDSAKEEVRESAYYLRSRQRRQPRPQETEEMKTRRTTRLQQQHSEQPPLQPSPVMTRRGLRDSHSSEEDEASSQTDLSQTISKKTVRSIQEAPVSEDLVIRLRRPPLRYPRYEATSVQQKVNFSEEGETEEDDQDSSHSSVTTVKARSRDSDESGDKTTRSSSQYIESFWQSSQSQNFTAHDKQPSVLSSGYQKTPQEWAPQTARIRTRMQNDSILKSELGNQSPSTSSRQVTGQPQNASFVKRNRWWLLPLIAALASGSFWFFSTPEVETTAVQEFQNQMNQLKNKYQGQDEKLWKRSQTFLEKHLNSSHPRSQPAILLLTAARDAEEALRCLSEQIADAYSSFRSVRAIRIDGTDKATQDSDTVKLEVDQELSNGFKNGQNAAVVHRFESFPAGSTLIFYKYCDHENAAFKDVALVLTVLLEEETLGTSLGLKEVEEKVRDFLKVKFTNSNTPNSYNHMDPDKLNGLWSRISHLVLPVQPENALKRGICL

For the compound `C[C@H]1C=CCC(=O)OC[C@H](C)C(=O)N2CCC[C@H]2C(=O)OC1`, the composite z-score was -2.34 in test [1]; 1.62 in test [3]; -0.774 in test [4]; -1.82 in test [5]; -0.174 in test [6]; -0.0709 in test [7]. In addition, the composite z-score in test [8] is -0.137; in [9] it was 1.71; in test [10] it was -0.477. Also, the z-score in [2] is -0.971.

For the compound `COC(=O)[C@H](C)NC(=O)CCC1CC(OC(=O)NCCc2ccc(F)cc2)CC2(CCCC(COC(=O)NCc3ccccc3)O2)O1` (stereo not given in full), the composite z-score was 1.32 in test [1]; 0.816 in test [3]; 0.516 in [4]; -0.796 in test [5]; -0.141 in [6]; -0.221 in [7]. Besides, the composite z-score in test [8] was -0.384; in [9] it was 0.708; in test [10], 0.574. In test [2], this compound displayed a z-score of -1.18.

With `CCCNC(=O)OC[C@H]1O[C@H](CCON=C[C@@H](C)[C@H](OCc2ccccc2)C(C)C)C=C[C@@H]1Oc1ccc(OC)cc1`, the composite z-score in test [1] was 0.427; in test [3], 0.182; in test [4], -0.755; in [5], -0.515; in test [6], -0.156; in test [7], -0.484. The results for the composite z-score in test [8], in test [9] and in test [10] were -0.196, -0.163 and 0.297, respectively. The z-score in [2] was -2.17.

Turning to `CCOC(=O)CCN1C(=O)[C@H]2[C@H]3[C@H](O)[C@H](O)CC(=NO[C@@H]4O[C@H](CO)[C@@H](O)[C@H](O)[C@H]4O)[C@H]3CC[C@H]2C1=O`, the composite z-score is 0.0713 in test [1]; 0.523 in [3]; 0.112 in test [4]; -0.847 in test [5]; -0.0286 in [6]; -0.156 in test [7]. The composite z-score in [8] was -0.0309; in [9] it was -0.127; in test [10], 0.263. The compound further yielded a z-score in test [2] of 0.587.

With `Cc1ccc(C(C)C)n1C(=O)OC(C)(C)C`, the composite z-score is 0.471 in [1]; 0.587 in [3]; -0.159 in test [4]; -0.659 in test [5]; -0.0704 in test [6]; -0.13 in [7]. The results for the composite z-score in [8], in test [9] and in test [10] were -0.255, 0.241 and 0.0251, respectively. In test [2], this compound registered a z-score of 1.85.

Regarding `CCOC(=O)[C@H](CC(C)C)NC(=O)CCC1CC(OC(=O)NCc2ccc3c(c2)OCO3)CC2(CCCC(COC(=O)NCCOc3ccccc3)O2)O1` (stereo not given in full), the composite z-score in test [1] was 1.35; in test [3], 0.715; in test [4], -0.0232; in test [5], -0.466; in [6], 0.0232; in test [7], -0.0289. In addition, the composite z-score in [8] is -0.404; in test [9], 0.303; in test [10], 0.905. In [2], this compound displayed a z-score of -1.07.

As for `CO[C@H]1COC(=O)CC=C[C@@H](C)COC(=O)[C@H]2CCCN2C(=O)CC=C[C@H]1C`, the composite z-score is -0.858 in test [1]; 1.48 in [3]; -1.05 in [4]; -1.72 in test [5]; -0.0721 in test [6]; 0.684 in test [7]. Further, the composite z-score in test [8] is -0.542; in test [9], 1.03; in test [10], -1.25. Besides, in [2], the z-score was -0.0849.

As to `O=C1[C@H]2[C@H]3[C@H](O)[C@H](O)CC(=NOC[C@@H](O)COCc4ccco4)[C@@H]3CC[C@H]2C(=O)N1C1CCCCC1`, the composite z-score in test [1] was 0.814; in test [3] it was 0.72; in test [4], -0.608; in test [5] it was -1.66; in [6], -0.124; in test [7], -0.206. Further, the composite z-score is -0.5 in test [8], 0.289 in test [9] and -0.0636 in test [10]. Also, the z-score in test [2] was -0.337.

Turning to `CC(C)CN1CCc2nc(-c3ccccc3)c3c(c2C1)CO[C@@H](C)C3`, the composite z-score in test [1] is 1.01; in [3], 0.881; in [4], 0.566; in [5], 0.32; in [6], -0.0285; in test [7], 0.0751. Also, the composite z-score in test [8] was -0.149; in [9], 0.152; in test [10], 0.365. This compound gave a z-score in test [2] of -0.791.

Regarding `CC(=O)OC[C@H]1O[C@@H](ON=C2[C@H]3CCn4c(=O)n(-c5ccccc5)c(=O)n4[C@H]3[C@H](O)[C@@H]3O[C@H]23)[C@H](OC(C)=O)[C@@H](OC(C)=O)[C@@H]1OC(C)=O`, the composite z-score in test [1] was 1.08; in test [3], 0.664; in [4], -0.0898; in test [5] it was -0.268; in [6] it was -0.101; in test [7] it was 0.0902. In addition, the figures for the composite z-score in test [8], in test [9] and in [10] were -0.0563, 0.479 and 0.393, respectively. The compound further showed a z-score in [2] of -3.07.

For `COC(=O)[C@H](C)NC(=O)CCC1CC(OC(=O)NCc2cccc3ccccc23)CC2(CCCC(COC(=O)NCCOc3ccccc3)O2)O1` (stereo not given in full), the composite z-score is 1.33 in test [1]; 0.43 in [3]; 1.33 in test [4]; -0.232 in test [5]; -0.251 in test [6]; -0.138 in test [7]. The composite z-score was -0.559 in test [8], 0.347 in test [9] and 0.862 in [10]. In test [2], the z-score is -0.682.

As for `CC(=O)OC[C@H]1O[C@H](CC=NO[C@@H](C)c2cn([C@H](CO)Cc3ccccc3)nn2)C=C[C@@H]1OC(C)=O`, the composite z-score in test [1] is 0.949; in [3] it was 0.656; in test [4] it was -0.16; in test [5] it was -0.174; in test [6], -0.176; in test [7], 0.194. The composite z-score came to 0.158 in [8], 1.03 in test [9] and 1.56 in test [10]. This compound also came in with a z-score in [2] of -1.02.

As for `C[C@@H]1CC[C@@H](C(=O)O)N[C@H]1c1cccc(N2CCOCC2)c1`, the composite z-score in [1] was 0.456; in test [3], 0.436; in [4], -0.101; in [5], -0.0411; in test [6] it was -0.0758; in [7] it was -0.262. In addition, the composite z-score in test [8] is -0.324; in [9], 0.513; in test [10], 0.851. Also, the z-score in test [2] is 0.47.

Take `CC(CCN1CCCc2nc(C)c(C)cc21)=NOC[C@@H](C)[C@H](OCc1ccccc1)C(C)C`: the composite z-score was -1.39 in [1]; -0.196 in test [3]; -1 in test [4]; -0.387 in [5]; -0.0685 in [6]; -0.138 in [7]. In addition, the figures for the composite z-score in test [8], in test [9] and in test [10] were -0.255, -0.187 and -1.1, respectively. This compound came in with a z-score in test [2] of -0.148.

`CC(C)[C@H](NC(=O)OC(C)(C)C)[C@@H](O)CC(=O)C(C)(C)C`: the composite z-score was 0.223 in [1]; -0.1 in test [3]; -0.32 in test [4]; -0.748 in test [5]; -0.18 in [6]; -0.24 in test [7]. Further, the composite z-score in test [8] was 0.237; in test [9], 0.161; in test [10], 0.302. Besides, the z-score in test [2] is 0.515.

Turning to `COC(=O)CC=C[C@@H](C)[C@@H](C=NOC(C)CN1CCCCc2nc(C)c(C)cc21)NS(=O)(=O)c1ccc(C)cc1` (stereo not given in full), the composite z-score in [1] was 0.241; in [3], 0.614; in [4], -0.344; in test [5] it was -1.27; in test [6] it was -0.158; in test [7], 0.0144. The composite z-score came to 0.0567 in [8], 0.0017 in test [9] and 0.363 in [10]. In [2], this compound gave a z-score of 0.0814.

Take `O=C1C[C@@H](O)[C@@H](O)[C@@H]2[C@@H]3C(=O)N(Cc4ccccc4)C(=O)[C@@H]3CC[C@H]12`: the composite z-score in [1] is -0.234; in test [3], 0.804; in test [4], 0.0302; in [5], -0.344; in [6], -0.0869; in [7], -0.138. Also, the composite z-score in test [8] stood at 0.0369; in [9] it was 0.432; in [10] it was 0.848. The z-score in test [2] was -0.0156.

As to `CC(C)=NOC(C)CN1CCCc2nc(C)c(C)cc21` (stereo not given), the composite z-score is 1.17 in [1]; 0.75 in [3]; -0.291 in test [4]; -0.869 in test [5]; -0.0718 in test [6]; 0.214 in test [7]. In addition, the composite z-score in test [8] is -0.0809; in test [9], -0.0182; in test [10], 0.32. For the same compound, the z-score in test [2] turned out to be 0.302.
